Experimental data taken from PubChem BioAssay.
Activity calls are given as the source filed them.

Key:
[1] = system: Plasmodium falciparum Sir2 (PF13_0152, Sir2A); assay: pfSir2 binders on small-molecule microarrays, primary screen, biochemical, small-molecule microarray, 635 nm fluorescence (AID 1098); settings: small-molecule microarray binding, fluorescence 635 nm; higher = more signal;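 note: score merges spot fluorescence intensity with its signal-to-noise ratio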
[2] = small-molecule microarray binders of probe aDKK1, primary screen, biochemical, biotinylated probe, 635/667 nm fluorescence (AID 1099); settings: higher = more signal;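 note: score merges 667nm spot fluorescence with signal to noise across triplicate slides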
[3] = small-molecule microarray binders of probe aCHRDL2, primary screen, biochemical, biotinylated probe, 635/667 nm fluorescence (AID 1100); settings: higher = more signal
[4] = splicing luciferase reporter signal modulators, primary screen, spliceosome inhibition project, cell-based, HEK293, splice +/- reporter (AID 1101); settings: luminescence, 24 h, higher = more signal, called active from +8 up or from −8 down;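 note: HEK293 cells carrying a splicing-competent luciferase reporter gene; test concentration not given here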
[5] = molecular target: Fibroblast growth factor 10 (Homo sapiens) (UniProt O15520); assay: FGF10 binders on small-molecule microarrays, primary screen, biochemical, small-molecule microarray, 635 nm fluorescence (AID 1102); settings: FGF10 binding, fluorescence 635 nm, higher = more signal
[6] = system: glycogen synthase kinase-3 (GSK3A per assay name; protocol says GSK3B); assay: GSK3 binders on small-molecule microarrays, primary screen, biochemical, small-molecule microarray, 635 nm fluorescence, GSK3A (AID 1103); settings: small-molecule microarray binding, fluorescence 635 nm; higher = more signal; note: the record names both GSK3A and GSK3B
[7] = molecular target: Epidermal growth factor receptor (Homo sapiens) (UniProt P00533); assay: EGFR binders on small-molecule microarrays, primary screen, biochemical, small-molecule microarray, 635 nm fluorescence (AID 1104); settings: EGFR binding, higher = more signal;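 note: score merges 667 nm emission intensity with spot signal to noise over triplicate slides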
[8] = molecular target: Follistatin-related protein 3 (Homo sapiens) (UniProt O95633); assay: FSTL3 binders on small-molecule microarrays, primary screen, biochemical, small-molecule microarray, 635 nm fluorescence (AID 1105); settings: FSTL3 binding, higher = more signal;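 note: score merges emission near 667 nm and signal to noise per printed spot across three slides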
[9] = molecular target: Dickkopf-related protein 1 (Homo sapiens) (UniProt O94907); assay: DKK1 binders on small-molecule microarrays, primary screen, biochemical, small-molecule microarray, 635 nm fluorescence scan (AID 1106); settings: DKK1 binding, higher = more signal;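 note: score merges emission near 667 nm with signal to noise over three replicate slides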
[10] = system: Inhibin beta A chain (activin A); assay: INHBA (activin A) binders on microarrays, primary screen, biochemical, small-molecule microarray, 635 nm fluorescence scan (AID 1107); settings: small-molecule microarray binding, higher = more signal;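 note: mouse activin A protein probed at 4.33 µg/mL on printed slides; score merges bound-protein fluorescence near 667 nm with spot signal-to-noise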
[11] = system: Human papillomavirus type 1a protein E7 (residues 44-93); assay: HPV1a E7 fragment binders on microarrays, primary screen, biochemical, small-molecule microarray, residues 44-93, 635 nm fluorescence (AID 1108); settings: small-molecule microarray binding, fluorescence 635 nm; higher = more signal;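 note: E7 fragment applied at 1 µg/mL in TBST for 1 h at 4 C; score combines spot fluorescence with its signal to noise ratio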
[12] = modulators of HCV replicon luciferase signal, primary screen, HCV replication inhibitor project, Huh7 cells, luciferase reporter (AID 1109); settings: 48 h, higher = more signal;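 note: huh7 hepatoma cells harbouring a luciferase neomycin HCV replicon reporter; luciferase luminescence as measure of HCV replicon replication; test concentration not given here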
[13] = molecular target: Left-right determination factor 2 (Homo sapiens) (UniProt O00292); assay: LEFTY2 binders on small-molecule microarrays, primary screen, biochemical, small-molecule microarray, 635 nm fluorescence scan (AID 1110); settings: LEFTY2 binding, higher = more signal
[14] = molecular target: Calmodulin-1 (Homo sapiens) (UniProt P0DP23); assay: CALM1 binders on microarrays, EGTA buffer, profiling panel, biochemical, small-molecule microarray, Cy5-labelled CALM1 (AID 1111); settings: Cy5-CALM1 binding fluorescence, higher = more signal;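 note: labelled calmodulin applied in Tris saline Tween buffer holding calcium plus EGTA and DTT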
[15] = molecular target: Calmodulin-1 (Homo sapiens) (UniProt P0DP23); assay: calcium-bound CALM1 binders on microarrays, profiling panel, artefact control for SMM control-protein annotation, biochemical, small-molecule microarray, Cy5-labelled CALM1, plus calcium (AID 1112); settings: Cy5-CALM1 binding fluorescence, higher = more signal;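 note: score merges spot fluorescence with signal to noise from triplicate slides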
[16] = small-molecule microarray binders of probe aWnt5a, primary screen, biochemical, biotinylated probe, 635/667 nm fluorescence (AID 1113); settings: higher = more signal;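 note: score merges 667 nm fluorescence intensity with signal-to-noise per printed feature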
[17] = small-molecule microarray binders of probe aShh, primary screen, biochemical, biotinylated probe, 635/667 nm fluorescence (AID 1114); settings: higher = more signal;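 note: probe is biotin-labelled aShh protein from a stem cell growth factor screen; measures binding of labelled protein to compounds printed on the slide; score merges feature fluorescence at 667 nm with signal-to-noise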
[18] = small-molecule microarray binders of probe aNog, primary screen, biochemical, biotinylated probe, 635/667 nm fluorescence (AID 1115); settings: higher = more signal;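 note: probe is biotinylated aNog protein used at 0.15 µg/mL for 1 h at 4 C; z-score combines 667 nm fluorescence of each spot with its signal to noise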
[19] = molecular target: Torsin-1A-interacting protein 1 (Homo sapiens) (UniProt Q5JTV8); assay: LAP1 binders from COS7 cell lysate, primary screen, small-molecule microarray, 635/667 nm fluorescence (AID 1116); settings: COS7-hLAP1 lysate binding, 635 nm fluorescence, higher = more signal
[20] = molecular target: Alpha-bungarotoxin (Bungarus multicinctus) (UniProt P60615); assay: alpha-bungarotoxin binders on microarray, profiling panel, artefact control for SMM control protein annotation, biochemical, small-molecule microarray, Alexa647 label, 635/667 nm fluorescence (AID 1117); settings: alpha-BTX-A647 binding fluorescence, higher = more signal
Sequence of Alpha-bungarotoxin (Bungarus multicinctus) (P60615 whole entry, looked up): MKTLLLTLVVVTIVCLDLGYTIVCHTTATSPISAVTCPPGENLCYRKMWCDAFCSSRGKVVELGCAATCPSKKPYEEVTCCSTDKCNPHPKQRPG

Sequence of Torsin-1A-interacting protein 1 (Homo sapiens) (Q5JTV8 whole entry, looked up): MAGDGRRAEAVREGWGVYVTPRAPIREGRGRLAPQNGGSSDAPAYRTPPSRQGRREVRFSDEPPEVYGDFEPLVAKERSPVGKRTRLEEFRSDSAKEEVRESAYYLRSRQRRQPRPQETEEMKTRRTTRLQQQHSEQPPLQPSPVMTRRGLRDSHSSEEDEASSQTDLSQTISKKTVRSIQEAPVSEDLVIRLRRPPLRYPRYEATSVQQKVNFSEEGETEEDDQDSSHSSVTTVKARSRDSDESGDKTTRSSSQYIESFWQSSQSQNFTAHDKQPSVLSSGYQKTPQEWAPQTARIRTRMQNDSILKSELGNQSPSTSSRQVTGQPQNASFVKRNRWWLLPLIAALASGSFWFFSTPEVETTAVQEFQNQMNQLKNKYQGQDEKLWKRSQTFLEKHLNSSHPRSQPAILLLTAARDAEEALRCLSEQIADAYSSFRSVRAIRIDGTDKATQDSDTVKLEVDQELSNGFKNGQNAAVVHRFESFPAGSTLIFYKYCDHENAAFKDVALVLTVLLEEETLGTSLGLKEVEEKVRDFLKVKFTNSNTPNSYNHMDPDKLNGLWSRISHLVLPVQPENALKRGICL
Sequence of Dickkopf-related protein 1 (Homo sapiens) (O94907 whole entry, looked up): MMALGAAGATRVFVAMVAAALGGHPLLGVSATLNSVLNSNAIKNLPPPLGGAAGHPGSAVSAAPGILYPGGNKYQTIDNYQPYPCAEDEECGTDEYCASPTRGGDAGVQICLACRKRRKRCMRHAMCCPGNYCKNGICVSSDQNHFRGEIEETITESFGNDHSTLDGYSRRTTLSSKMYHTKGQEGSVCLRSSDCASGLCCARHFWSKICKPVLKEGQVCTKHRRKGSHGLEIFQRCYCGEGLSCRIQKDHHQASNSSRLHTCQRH
Sequence of Left-right determination factor 2 (Homo sapiens) (O00292 whole entry, looked up): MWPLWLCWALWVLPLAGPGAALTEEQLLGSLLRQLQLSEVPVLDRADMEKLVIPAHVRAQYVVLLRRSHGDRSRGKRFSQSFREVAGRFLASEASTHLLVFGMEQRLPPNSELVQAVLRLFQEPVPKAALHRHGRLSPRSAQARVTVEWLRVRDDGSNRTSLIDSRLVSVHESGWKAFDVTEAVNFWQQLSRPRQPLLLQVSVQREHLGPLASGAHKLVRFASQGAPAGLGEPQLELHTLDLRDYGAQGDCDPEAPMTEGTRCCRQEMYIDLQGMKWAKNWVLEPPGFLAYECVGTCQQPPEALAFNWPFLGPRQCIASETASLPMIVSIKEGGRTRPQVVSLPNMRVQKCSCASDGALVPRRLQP
Sequence of Fibroblast growth factor 10 (Homo sapiens) (O15520 whole entry, looked up): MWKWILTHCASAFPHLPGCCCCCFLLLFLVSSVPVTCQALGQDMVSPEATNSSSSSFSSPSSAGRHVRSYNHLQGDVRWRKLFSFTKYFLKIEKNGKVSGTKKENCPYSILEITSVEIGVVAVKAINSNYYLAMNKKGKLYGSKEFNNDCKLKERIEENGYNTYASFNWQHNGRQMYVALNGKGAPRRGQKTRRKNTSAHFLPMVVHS
Sequence of Epidermal growth factor receptor (Homo sapiens) (P00533 whole entry, looked up): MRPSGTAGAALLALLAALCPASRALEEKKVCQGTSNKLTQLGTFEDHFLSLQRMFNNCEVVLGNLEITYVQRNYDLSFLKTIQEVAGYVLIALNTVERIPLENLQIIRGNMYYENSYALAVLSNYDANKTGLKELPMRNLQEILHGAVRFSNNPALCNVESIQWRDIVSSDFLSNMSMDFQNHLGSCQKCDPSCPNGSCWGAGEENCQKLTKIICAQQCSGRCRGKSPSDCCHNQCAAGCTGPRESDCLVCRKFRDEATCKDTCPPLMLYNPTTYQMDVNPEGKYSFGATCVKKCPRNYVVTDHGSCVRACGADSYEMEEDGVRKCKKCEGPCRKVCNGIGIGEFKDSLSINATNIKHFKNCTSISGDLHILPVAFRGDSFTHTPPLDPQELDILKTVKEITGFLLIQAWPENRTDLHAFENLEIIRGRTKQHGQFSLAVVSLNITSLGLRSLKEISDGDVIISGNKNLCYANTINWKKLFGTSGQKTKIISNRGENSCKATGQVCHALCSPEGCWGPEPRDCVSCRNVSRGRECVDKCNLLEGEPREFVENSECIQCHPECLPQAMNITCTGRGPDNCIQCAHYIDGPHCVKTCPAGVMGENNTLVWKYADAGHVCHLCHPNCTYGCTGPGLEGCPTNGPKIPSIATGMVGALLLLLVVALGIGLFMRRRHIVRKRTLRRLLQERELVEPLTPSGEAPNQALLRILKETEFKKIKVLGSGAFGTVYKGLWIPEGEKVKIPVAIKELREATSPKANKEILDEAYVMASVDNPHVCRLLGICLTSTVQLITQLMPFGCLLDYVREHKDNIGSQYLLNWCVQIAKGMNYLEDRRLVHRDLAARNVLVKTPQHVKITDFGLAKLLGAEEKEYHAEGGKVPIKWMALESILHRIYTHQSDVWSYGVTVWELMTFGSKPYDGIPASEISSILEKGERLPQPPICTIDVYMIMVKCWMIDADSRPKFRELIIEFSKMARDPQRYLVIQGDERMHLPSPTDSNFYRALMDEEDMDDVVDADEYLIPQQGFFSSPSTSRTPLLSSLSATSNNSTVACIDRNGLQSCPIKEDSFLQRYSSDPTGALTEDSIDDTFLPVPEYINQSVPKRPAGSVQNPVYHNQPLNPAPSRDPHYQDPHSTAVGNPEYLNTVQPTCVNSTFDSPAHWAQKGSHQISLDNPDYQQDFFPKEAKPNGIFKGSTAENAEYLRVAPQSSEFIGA
Sequence of Follistatin-related protein 3 (Homo sapiens) (O95633 whole entry, looked up): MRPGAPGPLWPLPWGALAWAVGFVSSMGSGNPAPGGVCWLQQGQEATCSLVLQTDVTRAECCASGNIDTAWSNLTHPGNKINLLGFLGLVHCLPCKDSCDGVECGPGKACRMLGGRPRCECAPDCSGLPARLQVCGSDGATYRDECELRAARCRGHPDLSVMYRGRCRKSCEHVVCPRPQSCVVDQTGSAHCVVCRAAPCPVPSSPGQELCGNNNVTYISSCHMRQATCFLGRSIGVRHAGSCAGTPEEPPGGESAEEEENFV

Row | SMILES | composite z-score [1] | composite z-score [2] | composite z-score [3] | z-score [4] | composite z-score [5] | composite z-score [6] | composite z-score [7] | composite z-score [8] | composite z-score [9] | composite z-score [10] | composite z-score [11] | z-score [12] | composite z-score [13] | composite z-score [14] | composite z-score [15] | composite z-score [16] | composite z-score [17] | composite z-score [18] | composite z-score [19] | composite z-score [20]
1 | C=CCC(OC(C)=O)[C@@H]1[C@@H](N(Cc2ccc(-c3cccc(C(F)(F)F)c3)o2)C(=O)Cc2ccc(F)cc2)c2cc(OCCCO)ccc2N1C(=O)Cc1ccc(OC)cc1 (stereo not given in full) | -0.0392 | -0.264 | 0.385 | -1.59 (inactive) | -0.0139 | -2.4 | -0.983 | -0.106 | -0.731 | 0.898 | -2.04 | -1.36 | -0.665 | -0.718 | -0.751 | -0.18 | -0.138 | -0.463 | -0.354 | -0.167
2 | CN1C(=O)C2C=CC(C(O)C3CC=CCC3)N(NC(=O)OC(C)(C)C)C2C1=O (stereo not given) | 0.701 | 0.0347 | 0.16 | 1.61 (inactive) | 0.796 | 1.12 | 0.933 | 1.23 | 0.347 | 1.03 | 0.696 | -0.0017 | 0.46 | 2.3 | 0.785 | -0.0539 | -0.195 | 0.55 | 1.84 | 1.3
3 | COc1ccc(C#Cc2ccc3c(c2)[C@]2(C(=O)N3)[C@H](c3ccccc3OCCO)N3[C@H](c4ccccc4)[C@H](c4ccccc4)OC(=O)[C@H]3[C@@H]2C(=O)O)cc1 | 1.26 | 0.734 | 0.142 | -2.14 (inactive) | 1.4 | 1.21 | 0.319 | 0.98 | 0.126 | 0.54 | 1.42 | -2.87 | 0.186 | 1.22 | 1.05 | 0.0932 | 0.0037 | 1.52 | 1.77 | 1.67
4 | CN1C(=O)C2C=CC(C(O)c3ccc(-c4ccccc4)s3)N(N(c3ccccc3)c3ccccc3)C2C1=O (stereo not given) | 0.61 | 0.818 | 0.798 | 0.214 (inactive) | 0.186 | 0.724 | -0.0198 | 0.338 | 0.0129 | 1.18 | 0.761 | 0.339 | -0.18 | 0.906 | 0.405 | 0.0324 | -0.0813 | 1.44 | 0.397 | 1.37
5 | O=C1[C@H]2C=C(Br)[C@H](C[C@@H]2c2ccccc2)[C@@]12CO2 | -0.0067 | -0.217 | -0.261 | 0.723 (inactive) | 0.774 | 0.381 | 0.513 | 0.733 | 0.765 | 0.648 | 0.235 | -3.33 | 1.02 | -0.428 | -0.441 | -0.152 | -0.414 | -0.461 | 0.0974 | 0.0148
6 | C#CCN(Cc1ccccc1Br)C(/C=C/c1ccccc1)CO (stereo not given) | -0.877 | -0.23 | 0.326 | -1.03 (inactive) | 0.168 | -0.398 | -0.153 | -0.649 | -0.0455 | 0.904 | -0.413 | -3.49 | -0.362 | -0.669 | -0.423 | -0.16 | 0.0494 | -0.443 | 0.104 | 0.0125
